From paper PMC4336329 (PLoS ONE, 2015)
Screen size: about 310,000 compounds; about 14,000 (4.5%) showed an effect of 50% or more. The effect is printed as a negative number. This excerpt belongs to a sample that is enriched for strong results.
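Also: peak tail current of the secondary pulse compared with the same well before compound.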

What follows are compounds tested against human ether-à-go-go-related gene (hERG) potassium channel (human, UniProt Q12809) (assay: primary screen, population patch clamp on CHO cells stably expressing hERG; higher = less effect of the substance).
human ether-à-go-go-related gene (hERG) potassium channel, sequence (Q12809 whole entry, looked up): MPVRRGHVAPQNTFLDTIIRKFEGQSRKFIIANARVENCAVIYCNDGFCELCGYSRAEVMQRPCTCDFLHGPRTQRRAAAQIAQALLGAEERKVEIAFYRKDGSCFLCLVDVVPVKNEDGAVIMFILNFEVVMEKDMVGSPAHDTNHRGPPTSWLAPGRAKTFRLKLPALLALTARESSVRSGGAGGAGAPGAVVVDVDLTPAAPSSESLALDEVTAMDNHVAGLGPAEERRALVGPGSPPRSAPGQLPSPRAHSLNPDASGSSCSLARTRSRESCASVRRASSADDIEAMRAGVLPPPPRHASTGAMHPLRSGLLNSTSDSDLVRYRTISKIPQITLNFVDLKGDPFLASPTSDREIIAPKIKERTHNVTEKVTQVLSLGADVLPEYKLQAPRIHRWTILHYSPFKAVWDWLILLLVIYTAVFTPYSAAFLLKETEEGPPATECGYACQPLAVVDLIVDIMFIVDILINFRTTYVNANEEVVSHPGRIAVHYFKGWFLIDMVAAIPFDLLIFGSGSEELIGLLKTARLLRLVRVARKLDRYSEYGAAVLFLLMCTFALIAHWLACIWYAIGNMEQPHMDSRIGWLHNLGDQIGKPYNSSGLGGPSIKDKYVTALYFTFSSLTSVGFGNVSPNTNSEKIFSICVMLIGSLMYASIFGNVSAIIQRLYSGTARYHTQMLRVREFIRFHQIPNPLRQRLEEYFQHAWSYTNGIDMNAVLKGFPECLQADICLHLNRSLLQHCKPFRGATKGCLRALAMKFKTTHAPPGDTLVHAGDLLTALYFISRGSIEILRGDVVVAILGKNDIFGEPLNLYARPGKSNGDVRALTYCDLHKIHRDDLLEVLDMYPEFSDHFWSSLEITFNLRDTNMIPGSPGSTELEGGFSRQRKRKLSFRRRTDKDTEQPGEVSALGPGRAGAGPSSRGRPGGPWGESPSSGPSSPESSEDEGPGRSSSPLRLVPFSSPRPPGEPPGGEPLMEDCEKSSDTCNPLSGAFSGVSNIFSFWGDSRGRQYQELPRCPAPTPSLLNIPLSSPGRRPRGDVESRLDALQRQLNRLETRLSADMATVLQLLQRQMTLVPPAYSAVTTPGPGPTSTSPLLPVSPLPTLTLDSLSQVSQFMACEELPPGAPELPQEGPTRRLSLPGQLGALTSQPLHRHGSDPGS
With `COc1ccccc1NC(=O)N(Cc1ccco1)Cc1cc2ccc(C)c(C)c2[nH]c1=O` the “hERG current change (%, negative = inhibition) at 10uM” value was 8.85%. `Cc1ccc(OCC(O)CN2CCOCC2)cc1C.Cl` (centres unmarked) was tested, and the “hERG current change (%, negative = inhibition) at 10uM” value was 17.7%. In the case of `Cc1c(C(=O)N(C)CCC#N)oc2ccc(S(=O)(=O)N3CCOCC3)cc12`, the “hERG current change (%, negative = inhibition) at 10uM” value is reported as 10.1%. For `N#Cc1nc(COc2ccc(Br)cc2)oc1NCCCn1ccnc1`, the “hERG current change (%, negative = inhibition) at 10uM” value was -63.2%. With `CN1CCN(c2ccc3c(c2)S(=O)(=O)c2ccccc2C3=O)CC1` the “hERG current change (%, negative = inhibition) at 10uM” value was -23.4%. With `O=C(/C=C/c1ccco1)N1CCN(S(=O)(=O)c2cccs2)CC1` the “hERG current change (%, negative = inhibition) at 10uM” value was -7.4%. With `Cc1ccc2cc(C(=O)O)c(C)nc2c1` the “hERG current change (%, negative = inhibition) at 10uM” value was 11.6%. For `O=C(CCCSc1nc2ccccc2[nH]1)NCc1ccc(Cl)cc1`, the “hERG current change (%, negative = inhibition) at 10uM” value was -62.3%. In the case of `O=[N+]([O-])c1ccccc1CNCCCCO`, the “hERG current change (%, negative = inhibition) at 10uM” value is reported as -3.05%. For `O=C(CN1CCOCC1)Nc1ccc([N+](=O)[O-])cc1Br`, the “hERG current change (%, negative = inhibition) at 10uM” value was -43.7%. In the case of `CCN(CC)C(=O)CCc1nnc(CCc2c[nH]c3ccccc23)o1`, the “hERG current change (%, negative = inhibition) at 10uM” value is reported as 6.93%. `N=c1n(-c2ccccc2)c(O)cc(=O)n1-c1ccccc1` was tested, and the “hERG current change (%, negative = inhibition) at 10uM” value was -6.28%. In the case of `Cc1cccc(N2CCN(C(=O)Cn3cccc3C(=O)c3ccccc3)CC2)c1C`, the “hERG current change (%, negative = inhibition) at 10uM” value is reported as -17.2%. For `CCCC(=O)c1ccc(N2CCN(C(=O)c3cccs3)CC2)c(F)c1`, the “hERG current change (%, negative = inhibition) at 10uM” value was -75.1%. `CCOC(=O)CSc1nc2ccccc2c(=O)n1CC1CCCO1` (centres unmarked) was tested, and the “hERG current change (%, negative = inhibition) at 10uM” value was -6.58%. For `COc1cc2c(c(OC)c1OC)-c1c(cc3c(c1OC)OCO3)C[C@H](C)[C@@](C)(O)C2`, the “hERG current change (%, negative = inhibition) at 10uM” value was 28.4%. In the case of `CCOc1ccc(N2CC(C(=O)NCc3ccc(F)cc3)CC2=O)cc1` (centres unmarked), the “hERG current change (%, negative = inhibition) at 10uM” value is reported as -27.3%. In the case of `COc1ccc(Oc2ccc(C(F)(F)F)cc2NC(=O)c2ccc(F)cc2)cc1`, the “hERG current change (%, negative = inhibition) at 10uM” value is reported as 6.56%. For `COC(=O)/C(=N\OCc1ccc(C#N)cc1)c1c(C)nn(C)c1C`, the “hERG current change (%, negative = inhibition) at 10uM” value was -29.3%. For `N#Cc1nc(Cc2cccc3ccccc23)oc1NCCN1CCCCC1`, the “hERG current change (%, negative = inhibition) at 10uM” value was -60.3%. For `CN1C(=O)N(C)C(=O)C2(Cc3cc([N+](=O)[O-])ccc3N(C)C2c2ccccc2)C1=O` (centres unmarked), the “hERG current change (%, negative = inhibition) at 10uM” value was -17.6%. For `O=C(NNC(=S)Nc1ccccc1)c1cccc(S(=O)(=O)N2CCOCC2)c1`, the “hERG current change (%, negative = inhibition) at 10uM” value was 15.3%. For `O=C(NNc1nc2ccccc2s1)c1ccccc1F`, the “hERG current change (%, negative = inhibition) at 10uM” value was -7.04%. For `CCn1c(SCC(=O)Nc2ccccc2OC)nc2ccccc2c1=O`, the “hERG current change (%, negative = inhibition) at 10uM” value was -11.9%. For `CCn1cnc2cc(NCc3ccc(N(C)C)cc3)ccc21`, the “hERG current change (%, negative = inhibition) at 10uM” value was -8.28%. With `Cc1ccc(-c2ccc(/C=N/NC(=O)CN3CCCC3)o2)cc1Cl` the “hERG current change (%, negative = inhibition) at 10uM” value was -90.2%. With `O=C(NC1CC1)C1CCN(C2CCN(C(=O)c3ccc(C(F)(F)F)cc3)CC2)CC1` the “hERG current change (%, negative = inhibition) at 10uM” value was -56.4%. In the case of `Cc1c(NC(=O)c2ccco2)cccc1C(=O)NN1C(=O)c2ccccc2C1=O`, the “hERG current change (%, negative = inhibition) at 10uM” value is reported as 16.4%. In the case of `CCN1C(Nc2ccccc2)=NC[C@@H]1C`, the “hERG current change (%, negative = inhibition) at 10uM” value is reported as 15.2%. In the case of `CCN(CC)c1ncnc2sc(C(=O)N3CCN(c4ccc(OC)cc4)CC3)c(C)c12`, the “hERG current change (%, negative = inhibition) at 10uM” value is reported as -41.5%. `Cc1cc(OCC(=O)NCc2ccccn2)cc(C)c1Br` was tested, and the “hERG current change (%, negative = inhibition) at 10uM” value was -69.4%. With `CCC(=O)N1CCCc2cc(S(=O)(=O)N3CCN(c4ccccc4F)CC3)ccc21` the “hERG current change (%, negative = inhibition) at 10uM” value was -23.7%. In the case of `CC1=C(C(=O)Nc2ccccc2C(=O)NCCCOC(C)C)SCCO1`, the “hERG current change (%, negative = inhibition) at 10uM” value is reported as 14%. For `COc1ccc(C(=O)N2CCN(CCc3ccccn3)CC2)cc1.Cl`, the “hERG current change (%, negative = inhibition) at 10uM” value was -77.3%. `CN(CCOc1ccccc1)C(=O)C1CCN(C(=O)c2ccc(F)cc2)CC1` was tested, and the “hERG current change (%, negative = inhibition) at 10uM” value was -19.9%. In the case of `O=C(Nc1ccc(Br)cc1)C1C2C=CC3(O2)C1C(=O)N(CCN1CCCCC1)C3C(=O)NC1CCCCC1` (centres unmarked), the “hERG current change (%, negative = inhibition) at 10uM” value is reported as -59.8%. For `COc1ccc(S(=O)(=O)N(CC(=O)NC2CC3CCC2C3)c2ccccc2OC)cc1` (centres unmarked), the “hERG current change (%, negative = inhibition) at 10uM” value was -25%. For `Cn1c(N2CCN(C(=O)NC34CC5CC(CC(C5)C3)C4)CC2)nc2ccccc21`, the “hERG current change (%, negative = inhibition) at 10uM” value was 23.2%. In the case of `CC(C)(C)NC(=O)CN1C(=O)/C(=C/c2ccccc2)SC1=S`, the “hERG current change (%, negative = inhibition) at 10uM” value is reported as 10%. With `CC(=O)c1ccc(Nc2cc(C)nc3ccc(C)cc23)cc1` the “hERG current change (%, negative = inhibition) at 10uM” value was -74.5%. With `C=CCC(=O)NC1CC(C)(C)Cc2c1cnn2-c1ccccc1C` (centres unmarked) the “hERG current change (%, negative = inhibition) at 10uM” value was 4.35%. With `COc1cc(CN2CCC(Cc3ccccc3)CC2)cc([N+](=O)[O-])c1O` the “hERG current change (%, negative = inhibition) at 10uM” value was 0.943%. In the case of `CC1CC2(CC(C)(C(=O)CSc3nc4ccccc4s3)OC2=O)C(=O)O1` (centres unmarked), the “hERG current change (%, negative = inhibition) at 10uM” value is reported as -1.16%. For `CCCCn1c(O)c(C(C)=NC(Cc2c[nH]c3ccccc23)C(=O)OC)c(=O)[nH]c1=O` (centres unmarked), the “hERG current change (%, negative = inhibition) at 10uM” value was -52.1%. With `O=C(CCN1CCN(c2ccc(Cl)cc2)CC1)Nc1nccs1` the “hERG current change (%, negative = inhibition) at 10uM” value was -13.3%. `Cc1c(Cl)c([N+](=O)[O-])nn1Cc1ccc(C(=O)N/N=C\c2cccc(Br)c2)o1` was tested, and the “hERG current change (%, negative = inhibition) at 10uM” value was -38.7%. With `CCOc1ccc2[nH]c3c(NCCCOC)ncnc3c2c1` the “hERG current change (%, negative = inhibition) at 10uM” value was -10%. `CC1(C)C(=O)Nc2ccccc2N1C(=O)COC(=O)CSc1ccc(Cl)cc1` was tested, and the “hERG current change (%, negative = inhibition) at 10uM” value was 18.3%. `CCCCN(Cc1ccco1)S(=O)(=O)c1ccc(-c2ccc(=O)[nH]n2)s1` was tested, and the “hERG current change (%, negative = inhibition) at 10uM” value was -27.7%. `COCCNC(=O)CCCCCNS(=O)(=O)c1ccc(C)cc1` was tested, and the “hERG current change (%, negative = inhibition) at 10uM” value was 8.18%. `CCOCCCNC(=O)c1cc2c(=O)n3cccc(C)c3nc2s1` was tested, and the “hERG current change (%, negative = inhibition) at 10uM” value was 12.6%. With `CSCC[C@H](NC(=O)COc1ccc(Cl)cc1Cl)c1nc2ccccc2[nH]1` the “hERG current change (%, negative = inhibition) at 10uM” value was 14.7%. `Cc1sc2nc3c4ccccc4c(NCc4ccco4)nn3c(=O)c2c1C` was tested, and the “hERG current change (%, negative = inhibition) at 10uM” value was -56.6%. `COc1ccc(C(=O)NCC(=O)N2CCN(c3ccc(F)cc3)CC2)cc1` was tested, and the “hERG current change (%, negative = inhibition) at 10uM” value was -1.94%. For `COc1ccc(OC)c(S(=O)(=O)N2CCCC(C(=O)NCc3ccco3)C2)c1` (centres unmarked), the “hERG current change (%, negative = inhibition) at 10uM” value was -5.29%. For `O=C(CCCSc1nc2ccccc2[nH]1)Nc1ccccc1`, the “hERG current change (%, negative = inhibition) at 10uM” value was 7.05%. With `COc1ccc(/C=N/NC(=O)c2ccc(NC(=O)C3CCCCC3)cc2)cc1O` the “hERG current change (%, negative = inhibition) at 10uM” value was 24.3%. `COc1cc(CNC(=O)CCn2nc(C)c3c(C)n(-c4ccccc4)nc3c2=O)cc(OC)c1OC` was tested, and the “hERG current change (%, negative = inhibition) at 10uM” value was 12%. In the case of `O=C(COC(=O)c1cc([N+](=O)[O-])ccc1N1CCOCC1)NCc1ccc(F)cc1`, the “hERG current change (%, negative = inhibition) at 10uM” value is reported as -53.7%. For `Cc1cccc(N(CC(=O)NCCSCc2ccccc2)S(C)(=O)=O)c1C`, the “hERG current change (%, negative = inhibition) at 10uM” value was -17.4%. With `COc1ccc2c(c1OC)CN(C)CCc1cc3c(cc1C(O)C2)OCO3` (centres unmarked) the “hERG current change (%, negative = inhibition) at 10uM” value was -27.1%. With `CN(C)CCCN(C(=O)c1ccc2c(c1)CCCC2)c1nc2ccc(Cl)cc2s1.Cl` the “hERG current change (%, negative = inhibition) at 10uM” value was -43.8%. For `COc1ccc(NS(=O)(=O)c2cccc(C(=O)NC3CCN(Cc4ccccc4)CC3)c2)cc1`, the “hERG current change (%, negative = inhibition) at 10uM” value was -46.7%. `O=C(COc1ccc(/C=N/NC(=O)c2cc3ccccc3o2)cc1Br)Nc1ccccc1` was tested, and the “hERG current change (%, negative = inhibition) at 10uM” value was 19.3%. With `CCCCCCCn1c(=N)n(CC(O)c2ccco2)c2ccccc21.Cl` (centres unmarked) the “hERG current change (%, negative = inhibition) at 10uM” value was -86.9%. With `c1ccc(-n2ncc3c(N4CCCC4)ncnc32)cc1` the “hERG current change (%, negative = inhibition) at 10uM” value was -8.17%. `O=C(CSc1nnc(-c2cccs2)n1CC1CCCO1)N1CCCC1` (centres unmarked) was tested, and the “hERG current change (%, negative = inhibition) at 10uM” value was -14.4%. In the case of `CCC(CC)c1nnc(NC(=O)CCc2ccc(OC)cc2)s1`, the “hERG current change (%, negative = inhibition) at 10uM” value is reported as 13.1%.
